Assay results published in the supplement of paper PMC7380943.
Where a name gives a salt, the structure may show the parent alone.

Experiments:
[1] = system: CLZ3 (HCA2 human fibroblast dual HR-NHEJ reporter); experiment: NHEJ repair efficiency (GFP+ cells) relative to control (log10 fold); higher = more non-homologous end joining; conditions: 5 µM; doxycycline 0.5 ug/mL
[2] = system: CLZ3 (HCA2 human fibroblast dual HR-NHEJ reporter); experiment: HR repair efficiency (tdTomato+ cells) relative to control (log10 fold); higher = more homologous recombination; conditions: 5 µM; doxycycline 0.5 ug/mL
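For HR repair efficiency (tdTomato+ cells) relative to control in this document: compound given one day before doxycycline, which switches on I-SceI endonuclease expression to create double-strand breaks within the integrated reporter.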
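For NHEJ repair efficiency (GFP+ cells) relative to control in this document: compound given one day ahead of doxycycline, which switches on I-SceI endonuclease to cut the chromosomally integrated reporter and create DSBs.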

SMILES | NHEJ repair efficiency (log10) [1] | HR repair efficiency (log10) [2]
Cc1ccc(C(C)C)cc1O [Carvacrol] | -0.132 | -0.173
O=c1c(O)c(-c2cc(O)c(O)c(O)c2)oc2cc(O)cc(O)c12 [Myricetin] | 0.0547 | 0.02
CC(C)(C)NCC(O)c1ccc(O)c(CO)c1 (stereo not drawn) [Salbutamol Sulfate] | -0.0861 | -0.085
OCC1=C[C@@H](O)[C@]2(O[C@@H]3O[C@H](CO)[C@@H](O)[C@H](O)[C@H]3O[C@@H]3O[C@H](CO)[C@@H](O)[C@H](O)[C@H]3O)C=CO[C@@H](O[C@@H]3O[C@H](CO)[C@@H](O)[C@H](O)[C@H]3O)[C@H]12 [Rehmannioside D] | -0.165 | -0.0162
COc1ccc(-c2oc3c(CC=C(C)C)c(O[C@@H]4O[C@H](CO)[C@@H](O)[C@H](O)[C@H]4O)cc(O)c3c(=O)c2O[C@@H]2O[C@@H](C)[C@H](O)[C@@H](O)[C@H]2O[C@@H]2O[C@@H](C)[C@H](O)[C@@H](O)[C@H]2O)cc1 [Epimedin C] | -0.0776 | -0.0883
Nc1ncnc2c1ncn2[C@@H]1O[C@H](CO)C[C@H]1O [Cordycepin] | 0.007 | -0.139
COc1cc(O)c(C(C)=O)cc1S(=O)(=O)O [Sodium Paeonol Sulfonate] | 0.0246 | 0.0512
COc1ccc2c(c1O)-c1c(O)c(OC)cc3c1[C@H](C2)[N+](C)(C)CC3 [Magnoflorine iodide] | 0.122 | -0.0243
CC(C)=CCC[C@](C)(O[C@@H]1O[C@H](CO[C@@H]2O[C@H](CO)[C@@H](O)[C@H](O)[C@H]2O)[C@@H](O)[C@H](O)[C@H]1O)[C@H]1CC[C@]2(C)[C@@H]1[C@H](O)C[C@@H]1[C@@]3(C)CC[C@H](O[C@@H]4O[C@H](CO)[C@@H](O)[C@H](O)[C@H]4O[C@@H]4O[C@H](CO)[C@@H](O)[C@H](O)[C@H]4O)C(C)(C)[C@@H]3CC[C@]12C [Ginsenoside Rb1] | 0.0709 | 0.217
